From PubChem BioAssay
IL-1B inflam inh = inhibitors of inflammasome signaling (IL-1 beta secretion); THP-1 LPS/ATP IL-1B secretion, AlphaLISA, 16 h; hits give low values; activity change, % at 57.5 µM; 360,000 compounds, 4.7% hits; AID 743279; in the data active = activity change below about -50%; inconclusive = mostly about -30% to -49%
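Secreted IL-1B measured by AlphaLISA bead assay after 16 h compound exposure of THP-1 cells; compounds (final up to 57.5 uM) added 1 h before LPS (250 ng/mL) and ATP (1.25 mM) stimulation; lower signal means less secretion.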
TDP1 cell CPT = growth inhibition of DT40 Tdp1-/-;hTDP1 cells with camptothecin (screen for TDP1 inhibitors); Potency, µM (doses to about 46.2 µM), most hits filed as inhibitors; 420,000 compounds, 12% hits; chicken DT40 Tdp1-/-;hTDP1 cells + 20 nM CPT, ATP luminescence, 48 h; note: nearly all actives have a fitted effect of over 55% in size
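Chicken DT40 Tdp1-/- cells stably complemented with human TDP1 were seeded at 400 cells/well in medium containing 20 nM camptothecin, exposed to pin-transferred compounds, and grown at 37 °C for at least 48 hr. Viability was read as ATP luminescence.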
HT1080 IDH1KD tx = toxicity to HT-1080 IDH1 knockdown cells (counter line) | HT-1080 IDH1 knockdown viability, ATP luminescence, 48 h | Potency, µM (top dose mostly 46.1 µM), usual class: cytotoxic | 360,000 compounds, 2% hits | AID 686971
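HT-1080-IDH1KD cells (IDH1 knocked down), 750/well in RPMI with 5% FBS, treated with compound 48 h at 37 degrees C. Viability by CellTiter-Glo luminescence, normalised to DMSO and no-cell wells; concentration-response curves classed.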
TDP1 cell noCPT = qHTS for Inhibitors of human tyrosyl-DNA phosphodiesterase 1 (TDP1): qHTS in cells in absence of CPT | AID 686978, 2013 | 420,000 compounds, 15% hits | Potency, µM (doses to about 46.2 µM), usual class: inhibitors | DT40 Tdp1-/- hTDP1 cells, no CPT, ATP luminescence, 48 h; note: nearly all actives have a fitted effect of over 55% in size
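Compound effects on proliferation are scored in DT40 Tdp1-/-;hTDP1 cells in the absence of CPT. ATP levels (CellTiter-Glo luminescence) are recorded after a ≥48 hr, 37 °C incubation.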
HT1080NT lethal = kills 2HG-producing HT-1080-NT fibrosarcoma cells. 360,000 compounds, 1.6% hits. Potency, µM (top dose mostly 46.1 µM), most hits filed as cytotoxic. HT-1080-NT fibrosarcoma viability, CellTiter-Glo ATP luminescence, 48 h;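 note: NT is the 2HG producing partner of a matched IDH1 knockdown line; nearly all actives have a fitted effect of over 55% in size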
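Toxicity toward the 2HG-producing NT line was scored as %Activity, normalised to DMSO and no-cell wells, from CellTiter-Glo luminescence after 48 hours' treatment.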
Of the large screens only hits and unclear results are named; the others gave an inactive call. Compounds with a hit are over-represented: about 19% of the library has one in this group of screens. Unless noted, calls come from the whole dose curve; as a rule, active = well fitted curve in the direction sought with a large enough effect; inconclusive = small, poorly fitted or top-dose-only effect, or another doubt; inactive = no such curve, though single readings can be large; an effect the other way counts as inactive or inconclusive.

Nc1[nH]c(=O)nc2nnsc12	none (no result: IL-1B inflam inh, HT1080 IDH1KD tx, HT1080NT lethal)
CCCS(=O)(=O)N1CCC(C(=O)NCCCN2CCC(Cc3ccccc3)CC2)CC1	none
CCOC(=O)[C@]12CCC=C1N(Cc1ccc3c(c1)OCO3)C(=O)[C@H](CC(=O)NCC13CC4CC(CC(C4)C1)C3)C2	IL-1B inflam inh inconclusive, TDP1 cell CPT inconclusive, HT1080 IDH1KD tx inconclusive, TDP1 cell noCPT 23.1µM, HT1080NT lethal inconclusive
CC1=C(C(=O)O)N2C(=O)[C@@H](NC(=O)[C@H](N)C3=CCC=CC3)[C@H]2SC1	TDP1 cell CPT inconclusive (no result: IL-1B inflam inh, HT1080 IDH1KD tx, HT1080NT lethal)
Fc1cccc2sc(Nc3nc4cc5c(cc4s3)OCO5)nc12	TDP1 cell CPT 21µM, HT1080 IDH1KD tx inconclusive, TDP1 cell noCPT inconclusive, HT1080NT lethal inconclusive
O=C(NC1CCCC1)C(c1ccco1)N(C(=O)c1ccco1)c1ccccc1 (configuration not stated)	TDP1 cell noCPT 14.6µM
Cc1[nH]c2ccccc2c1C(c1ccncc1)N1CCN(c2ccccn2)CC1 (configuration not stated)	TDP1 cell CPT inconclusive, TDP1 cell noCPT inconclusive
Cc1ccc(NC(=O)CSc2ncc3c(n2)-c2ccccc2N(Cc2cccc(F)c2)S3(=O)=O)cc1F	none (no result: IL-1B inflam inh, HT1080 IDH1KD tx, HT1080NT lethal)
NC(c1ccccc1)c1csc(Nc2cc(Oc3ccccc3)ncn2)n1 (configuration not stated)	IL-1B inflam inh -77.1, TDP1 cell CPT 18.4µM, HT1080 IDH1KD tx inconclusive, TDP1 cell noCPT 16.4µM, HT1080NT lethal inconclusive
CSc1ccc(C(=O)C2CCCN(C(=O)c3ccsc3)C2)cc1 (configuration not stated)	TDP1 cell CPT inconclusive, TDP1 cell noCPT inconclusive
CC(=O)OCCN(C)c1cc(SC(C)C)c2nonc2c1[N+](=O)[O-]	IL-1B inflam inh -68, TDP1 cell CPT 13µM, HT1080 IDH1KD tx inconclusive, TDP1 cell noCPT 16µM, HT1080NT lethal inconclusive
COC(=O)C1(C)COP(=O)(NC23CC4CC(CC(C4)C2)C3)OC1 (configuration not stated)	none
COc1ccc(-c2cc3nc(C)cc(N4CCN(C(=O)c5ccoc5)CC4)n3n2)cc1	IL-1B inflam inh inconclusive, TDP1 cell CPT 18µM, TDP1 cell noCPT 21µM
CCOc1ccc(NC(=O)Cn2cc(C(=O)c3ccc(F)cc3)c(=O)c3cc4c(cc32)OCCO4)cc1	none (no result: IL-1B inflam inh, HT1080 IDH1KD tx, HT1080NT lethal)
COc1ccc(N=c2oc3cc(O)ccc3cc2C(=O)Nc2ccccn2)cc1OC	TDP1 cell CPT 1.5µM, TDP1 cell noCPT 2.1µM
CC(C)(C)c1cc(C(=O)NC2CC2)n(Cc2ccc(F)cc2)n1	none
O=C(c1cccc(F)c1)N1CCCN(C(=O)c2cccc(F)c2)CC1	none
CCc1nc2ccc(C(=O)NCCCn3ccnc3)cn2c1N(CC)Cc1cccc(Br)c1	TDP1 cell CPT inconclusive, HT1080 IDH1KD tx inconclusive, TDP1 cell noCPT inconclusive, HT1080NT lethal inconclusive
O=c1[nH]nc(CNc2ccc(O)cc2)c2ccccc12	IL-1B inflam inh -101, TDP1 cell CPT inconclusive, HT1080 IDH1KD tx inconclusive, TDP1 cell noCPT 21µM
O=C(CSc1cccs1)Nc1ccc(Cl)cc1	none
CCc1ccccc1NC(=O)N1CCC(NC(=O)C(Cc2ccccc2)NC(C)=O)CC1 (configuration not stated)	none
O=C1NCCCc2c1oc1cc(Br)c(O)c(Br)c21	IL-1B inflam inh inconclusive, TDP1 cell CPT 16µM, TDP1 cell noCPT inconclusive
Cc1c(C(=O)NCc2cccs2)oc2ccc(Br)cc12	none
CC(=O)c1c(C)[nH]c(C(=O)Nc2nccs2)c1C	TDP1 cell CPT 11.6µM, HT1080 IDH1KD tx inconclusive, TDP1 cell noCPT 13µM
CSc1nc2cc(Oc3cccc(Cl)c3Cl)c(Cl)cc2[nH]1	TDP1 cell CPT inconclusive, HT1080 IDH1KD tx inconclusive, TDP1 cell noCPT inconclusive, HT1080NT lethal 9.2µM
Cc1ccccc1-c1noc(CSc2nc3ccccc3[nH]2)n1	TDP1 cell CPT 18.4µM, TDP1 cell noCPT 6.51µM (no result: IL-1B inflam inh, HT1080 IDH1KD tx, HT1080NT lethal)
N#C/C(=C/c1ccc(-c2ccc(S(=O)(=O)N3CCOCC3)cc2)o1)C(=O)NC1CC1	IL-1B inflam inh inconclusive, TDP1 cell noCPT 15µM
CCc1nc2ccc(C(=O)NCc3ccc4c(c3)OCO4)cn2c1N(C)CCC(C)C	TDP1 cell CPT inconclusive, HT1080 IDH1KD tx inconclusive, TDP1 cell noCPT 14.6µM, HT1080NT lethal inconclusive
Cc1nc(SCc2ccc(F)cc2)c2oc3ccccc3c2n1	none
CC1=CCC(C(=O)O)C(C(=O)Nc2ccc(-c3nc4ccc(C)cc4s3)cc2)C1 (configuration not stated)	none
COc1ccc(OCCNC(=O)C2(C)CCN2Cc2ccc(SC)cc2)cc1 (configuration not stated)	TDP1 cell CPT inconclusive, TDP1 cell noCPT 16µM
CCOC(=O)c1oc2ccccc2c1NC(=O)c1ccco1	TDP1 cell CPT inconclusive, TDP1 cell noCPT inconclusive
COc1ccccc1C(=O)C1CCCN(C(=O)c2cccnc2SC)C1 (configuration not stated)	TDP1 cell CPT inconclusive, TDP1 cell noCPT inconclusive
COC(c1ccccc1)c1c(-c2ccccc2)nn(C)c1Cl (configuration not stated)	TDP1 cell CPT 1.5µM, TDP1 cell noCPT inconclusive
Cc1ccccc1-c1nc(CS(=O)CC(=O)NC(C)CCc2ccccc2)c(C)o1 (configuration not stated)	TDP1 cell CPT inconclusive, TDP1 cell noCPT inconclusive
Cc1c(C(=O)OCC(=O)N2CCCC2)cccc1[N+](=O)[O-]	none
CC(C)(C)OC(=O)N(CCc1ccccc1)Cc1ccccc1OCc1ccc(NC(=O)C2CCCC2)cc1	TDP1 cell CPT inconclusive, TDP1 cell noCPT inconclusive
COc1ccc(N2CCN(C(=O)COc3ncnc4ccccc34)CC2)cc1	none
COc1ccc(NC2CCCN(C(=O)c3c(C)noc3C)C2)cc1 (configuration not stated)	none
COC(=O)CC(=O)CSc1nc(C)cc(C)c1C#N	TDP1 cell CPT 29µM, TDP1 cell noCPT inconclusive
CN1CCN(C(=S)NC(=O)/C=C/c2cccs2)CC1	none
CC(=O)Nc1cccc(-c2ccnc3c2CC(C(=O)NCCN(C)C)O3)c1 (configuration not stated)	none
Cn1cnc(S(=O)(=O)N2CCCCC2c2cc(C(=O)NCc3ccc(Cl)c(Cl)c3)no2)c1 (configuration not stated)	TDP1 cell CPT inconclusive, TDP1 cell noCPT 6.5µM, HT1080NT lethal inconclusive
COC(=O)NC1(C(F)(F)F)C(=O)Nc2c1c(=O)n(C)c(=O)n2C (configuration not stated)	none
CCC(=O)N1CCc2cc(Br)cc(S(=O)(=O)N3CCCC(C(=O)NCc4ccc(C)cc4)C3)c21 (configuration not stated)	TDP1 cell CPT 16µM, TDP1 cell noCPT 16µM (no result: IL-1B inflam inh, HT1080 IDH1KD tx, HT1080NT lethal)
Cn1ccc2c(N3CCCCC3)cc3c(c21)C1CCC3O1 (configuration not stated)	none
